TPT1 inh: C. albicans TPT1 enzyme inhibition. AID 1962. recombinant caTPT1, FP RNA substrate dephosphorylation. 300,000 compounds, 0.81% hits. inhibition, % at 5 µM;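 active = inhibition above the mean of all tested compounds plus 3 SD, set per screening campaign, cut at about 24% in these data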;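 also: plate controls were DMSO alone for no effect and ferristatin control at 100 nM for full effect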
IDE act: IDE (human) activation, cell-based | P14735 | HEK cells, FAbeta-B cleavage, fluorescence polarization; 0% vehicle, 100% cell-free pure enzyme wells | activation, % at 5.96 µM | 340,000 compounds, 0.073% hits | AID 493087;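 active = activation above the mean of all tested compounds plus 3 SD, set per screening campaign, cut at about 17% in these data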
Target sequence (P14735 whole entry, looked up): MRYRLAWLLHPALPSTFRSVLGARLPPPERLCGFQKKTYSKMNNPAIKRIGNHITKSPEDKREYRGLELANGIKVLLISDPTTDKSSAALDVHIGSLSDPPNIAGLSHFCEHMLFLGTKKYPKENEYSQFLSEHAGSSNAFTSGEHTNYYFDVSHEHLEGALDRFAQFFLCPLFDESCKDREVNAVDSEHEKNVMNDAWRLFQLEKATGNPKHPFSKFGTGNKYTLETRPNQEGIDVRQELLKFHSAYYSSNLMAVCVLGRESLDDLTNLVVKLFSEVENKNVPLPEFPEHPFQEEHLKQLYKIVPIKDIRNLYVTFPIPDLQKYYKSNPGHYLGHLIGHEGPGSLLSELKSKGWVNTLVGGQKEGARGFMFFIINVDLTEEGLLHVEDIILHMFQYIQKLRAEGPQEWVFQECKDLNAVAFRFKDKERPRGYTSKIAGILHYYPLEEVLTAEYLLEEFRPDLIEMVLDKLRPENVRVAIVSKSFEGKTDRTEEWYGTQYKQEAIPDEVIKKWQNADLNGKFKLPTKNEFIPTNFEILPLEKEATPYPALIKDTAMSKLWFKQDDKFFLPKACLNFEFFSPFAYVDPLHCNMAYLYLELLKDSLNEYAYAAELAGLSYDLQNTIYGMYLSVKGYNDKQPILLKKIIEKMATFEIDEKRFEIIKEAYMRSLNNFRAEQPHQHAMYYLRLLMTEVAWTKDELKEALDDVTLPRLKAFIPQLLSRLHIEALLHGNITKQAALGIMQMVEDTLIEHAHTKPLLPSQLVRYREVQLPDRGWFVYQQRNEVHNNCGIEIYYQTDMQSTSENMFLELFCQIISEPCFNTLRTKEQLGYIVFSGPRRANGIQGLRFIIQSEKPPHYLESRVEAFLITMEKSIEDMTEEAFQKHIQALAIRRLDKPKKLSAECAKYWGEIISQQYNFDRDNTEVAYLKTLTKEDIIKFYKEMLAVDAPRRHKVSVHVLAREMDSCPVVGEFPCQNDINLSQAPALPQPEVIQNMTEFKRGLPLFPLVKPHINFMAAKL
HNF4A DNA FP: change in binding of human HNF4 alpha to DNA; P41235; HNF4a-FITC DNA binding, fluorescence polarization, 1 h; activity change, % at 10 µM; 360,000 compounds, 0.3% hits; AID 1224865; in the data active = activity change above about 30%, passing the limit was not always enough
IDE inh: inhibits human insulin-degrading enzyme in HEK cells; FAbetaB cleavage, fluorescence polarization; inhibition, % at 5.59 µM; 320,000 compounds, 0.41% hits;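 active = percent inhibition above the average of all tested compounds plus 3 SD, set per screening campaign, cut at about 16% in these data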;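 also: IDE supplied by intact live HEK cells; FP after avidin binding of uncleaved biotin substrate so inhibition keeps polarization high; 0% = DMSO wells and 100% = 60 µM reference IDE inhibitor Ii1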
CRFBP-R2 agonist: CRF-BP/CRF-R2 complex agonism. HEK293 CRF-R2/CRF-BP, calcium dye fluorescence (FLIPR); percent of saturating CRF peptide response. activation, % at 13.2 µM. 350,000 compounds, 0.46% hits. AID 588473;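 active = activation of at least 50%, plus an integration ratio under a set limit after plate pattern correction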;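 also: plate controls were neutral control wells without compound for no effect and CRF at EC100 for full effect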
An asterisk follows results filed as active; / = no result given. A selection: hits, their analogues and other compounds. The true share with any hit is near 1.4%.

SMILES	TPT1 inh	IDE act	HNF4A DNA FP	IDE inh	CRFBP-R2 agonist
Cc1ccc(S(=O)(=O)N2CCC(=O)N(C(COCc3ccc(C(F)(F)F)cc3)Cc3ccccc3)CC2)cc1 (configuration not stated)	-8.4	2.7	6.2	1.1	62.1*
CCOC(=O)C1Nc2ccc(Br)cc2C2C=CCC12 (configuration not stated)	3.5	5.1	-2.7	-6.1	-0.5
COc1cc(/C=C2\COC/C(=C\c3cc(OC)c(OC)c(OC)c3)C2=O)cc(OC)c1OC	/	7.0	2.3	/	-2.8
N#Cc1c(-c2ccc(Cl)cc2)cc(-c2ccccc2)nc1SCC(=O)O	-2.4	4.8	1.8	5.0	-2.6
CC(C(=O)Nc1ccc2c(c1)OCO2)c1ccc([N+](=O)[O-])cc1 (configuration not stated)	-0.5	-0.1	-0.8	0.6	17.6
NC(=O)N/N=C/c1ccc(-c2ccc([N+](=O)[O-])cc2)o1	13.1	4.8	8.5	0.7	0.1
CCN(CC)S(=O)(=O)c1cc(NC(=O)COC(=O)CCc2nc3ccccc3s2)ccc1C	0.2	4.2	-1.2	0.9	3.0
CCOC(=O)c1cnc(-n2cc(C)cn2)nc1NCc1ccc2c(c1)OCO2	0.8	-2.6	48.0*	-5.6	0.0
O=C(Cn1cc(C(=S)N2CCOCC2)c2ccccc21)N1CCOCC1	-4.0	0.0	2.2	-1.2	1.6
O=C(N/N=C1/C(=O)c2cccc3cccc1c23)c1ccc(Cl)cc1	11.2	5.6	-8.4	0.4	52.2*
C#CCOCCOCCOCCNc1nc(N2CCOCC2)nc(N2CCN(C(=O)CCCCCCCCCCNC(=O)[C@H]([C@@H](C)CC)n3cc(CCCCN=C(N)N)nn3)CC2)n1	-1.3	3.8	1.6	3.2	-1.2
OCCNc1c2ccccc2nc2c(F)c(F)c(F)c(F)c12	-7.0	-4.5	-54.9	3.4	69.0*
CCOC(=O)C1=C(Cc2ccc(OC)cc2)C(=O)c2ccccc2C1=O	/	-34.7	1.0	/	61.2*
CC(C)C(=O)c1cn(CC(=O)NCC2CCCO2)c2ccccc12 (configuration not stated)	2.6	7.8	-1.8	-1.0	-1.4
COc1cc(/C=N/NC(=O)c2ccccc2)ccc1O	3.2	3.9	-2.6	-4.5	-3.5
COc1ccc2ccccc2c1C(O)c1nccn1C (configuration not stated)	-61.0	21.3*	-121.0	-0.2	104.0*
CCOc1ccc(C(C)NC(=S)NCc2ccc(Cl)cc2)cc1 (configuration not stated)	-0.6	-3.3	-4.0	0.8	95.3*
Cc1cc(NC(=O)NC(=O)c2ccccc2NC(=O)C(C)N)ccc1Oc1ncc(Br)cn1 (configuration not stated)	/	3.4	0.4	/	2.9
CCCCNc1c(-c2cccc(OC)c2)nc2nc(C)cc(C)n12	/	/	2.1	/	/
CCCC(C(=O)Nc1ccc(S(=O)(=O)Nc2ncccn2)cc1)c1ccccc1 (configuration not stated)	-2.6	6.7	34.0*	0.2	7.2
CN1C2CCC1/C(=C\c1ccc(F)cc1)C(=O)/C2=C/c1ccc(F)cc1	0.2	2.6	-0.5	-1.5	2.1
Cc1cc(C(=O)OCC(=O)N2CC(C)OC(C)C2)c(C)n1-c1ccccc1 (configuration not stated)	/	2.3	-1.2	-4.0	-3.0
CCc1ccc(N=Nc2ccc(O)c3[nH]cnc23)cc1	/	-1.6	41.5*	7.1	26.8
CC(C)Cc1ccc(C(C)C(=O)Nc2ccc(O)cc2)cc1 (configuration not stated)	-1.5	-5.1	-4.7	-1.3	78.1*
Cc1nc2ccc(S(=O)(=O)N(C)CC(=O)Nc3ccccc3F)cc2s1	-1.8	-1.3	0.3	2.9	-1.5
SMILES	TPT1 inh	IDE act	HNF4A DNA FP	IDE inh	CRFBP-R2 agonist
CC1=CC(C)(C)N(C(=O)CSc2nnc(N)s2)c2ccccc21	9.7	2.2	1.4	5.0	53.1*
Cc1nc2ccc(Br)cn2c1C(=O)N/N=C\c1ccccc1Cl	-2.2	3.3	-2.2	6.7	-0.2
CCCc1nc2c3ccccc3ccn2c1Cc1ccc(OC)cc1C	/	/	42.7*	/	/
CC(=O)Nc1ccc(N2Cc3ccccc3C2)cc1	5.4	5.2	6.8	7.1	3.7
CC(C)Cc1ccc(C(C)C(=O)Nc2cccnc2)cc1 (configuration not stated)	-3.4	-1.6	3.6	10.3	62.3*
CC(C(=O)O)N1C(=O)CSC1=S (configuration not stated)	-3.5	-2.7	88.4*	2.0	-0.3
c1ccc(-c2nnnn2-c2ccccc2)cc1	/	-3.9	-0.5	/	-0.1
COC(=O)C[C@H]1C=C[C@H](NC(=O)Nc2ccccc2)[C@@H](CO)O1	/	/	5.3	/	/
CC1=[N+]([O-])C(C)(C)N(O)C1(C)C	3.5	5.5	3.0	-0.8	152.1*
Cc1cc(C=C2C(=O)c3ccccc3C2=O)c(C)n1-c1ccc(Cl)cc1	/	3.4	78.7	/	16.7
CCc1ccc(N=C2NC(=O)/C(=C/c3cc(OC)c(OC)c(OC)c3)S2)cc1	-1.9	5.6	2.6	5.1	-0.1
Cc1ccc(NCCN(C)C)c2c(=O)c3cc(O)ccc3sc12	/	4.0	52.2*	/	10.3
O=C(O)c1cc(-c2ccccc2)nc2nc(N3CCCCC3)sc12	-2.7	/	/	-4.2	/
CCOC(=O)c1c(-c2ccccc2)csc1NC(=O)/C(C#N)=C\c1ccc(O)c(OC)c1	/	-74.3	137.2	/	132.5*
Fc1ccc(C2=CC(c3ccco3)n3ncnc3N2)cc1 (configuration not stated)	-55.5	-5.0	-47.8	0.8	65.0*
O=C(N/N=C/c1ccc(O)c2ncccc12)c1cccc(Br)c1	2.5	-13.9	-9.7	0.9	123.9*
Nc1ccc(-c2c3ccc(=O)cc-3oc3cc(O)ccc23)cc1C(=O)O	-10.5	47.4*	-99.2	16.7*	213.1
Cc1ccc(C)c(S(=O)(=O)N(C)C2(C)CCS(=O)(=O)C2)c1 (configuration not stated)	-0.8	0.7	1.8	-2.2	1.9
O=C(Nc1cccc(-c2nc3cccnc3s2)c1)C1c2ccccc2Oc2ccccc21	/	5.2	47.3*	/	2.4
CCOc1ccc(/C=C2\CCCc3c2nc2ccccc2c3C(=O)O)cc1OC	-61.6	47.6*	-101.9	-35.8	/
Cc1ccc(-c2nc3c(Cl)cc(Cl)cc3c(=O)n2O)cc1	2.4	3.5	0.0	4.1	66.0*
CC(C)NC(=O)C(=O)NCCC1CCCCN1S(=O)(=O)c1cccs1 (configuration not stated)	-2.3	6.0	4.7	1.5	-2.4
C/C(CC(=O)NCc1ccco1)=N\NC(=O)Cc1cccc2ccccc12	2.3	-4.7	2.6	3.4	0.7
Cc1cccc(NCC(=O)NNC(=S)Nc2ccccc2)c1	-1.9	7.3	-2.0	2.1	1.0

High-throughput results: PubChem, several laboratories
